About 83,000 compounds went through this panel and 20% of them were active in at least one assay; those are over-represented in the sample as a whole.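 Single-concentration screen, 48 h exposure, 96-well plates. Endpoint: percent growth. Below 10 = active.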 Values without a mark were called inactive. Calls of active or inactive are those of the source.

Among the test systems are NCI-H23 lung; NCI-H226 lung; NCI-H322M lung; HOP-62 NSCLC; NCI-H460 lung; HOP-92 NSCLC; NCI-H522 lung; 786-0 renal; COLO 205 colon; A549/ATCC NSCLC.
What all share (experiment): NCI-60 one-dose screen, 48 h (100 = growth as untreated, 0 = no growth, -100 = all killed)
What all share (settings): 10 µM unless noted

For the molecule `CN(C)c1ccc(/C=C\C2=[N+](C)c3ccccc3C2(C)C)cc1`, the growth in the experiment on NCI-H23 lung was 7.51% (active); in the experiment on NCI-H226 lung it was 16.3%; with NCI-H322M lung it was 23.7%; in the experiment with HOP-62 NSCLC, 13.6%; in the experiment with NCI-H460 lung, 4.52% (active); in the experiment on HOP-92 NSCLC, -15.6% (active). The growth was -23.7% (active) in the experiment with NCI-H522 lung, 18.1% with 786-0 renal and -78.8% (active) with COLO 205 colon.
On to `O=C(/C=C/c1ccc(B(O)O)cc1)/C=C/c1ccc(B(O)O)cc1`, for which the growth in the experiment with NCI-H23 lung is 62.4%; with NCI-H226 lung it was 78.1%; in the experiment on NCI-H322M lung, 80.9%; with HOP-62 NSCLC, 105%; in the experiment with NCI-H460 lung it was 57.5%; with HOP-92 NSCLC, 82.6%. In addition, the growth in the experiment with NCI-H522 lung was 72.4%; in the experiment with 786-0 renal, -72.5% (active); in the experiment with COLO 205 colon, 36.8%.
Regarding `CN1CCN(Cc2ccc(NC(=O)c3[nH]ncc3Nc3ccnc4ccsc34)cc2)CC1`, the growth in the experiment on NCI-H23 lung was 15.4%; in the experiment on NCI-H226 lung it was 5.11% (active); in the experiment with NCI-H322M lung it was 20%; with HOP-62 NSCLC it was 40.4%; with NCI-H460 lung, 8.74% (active); with HOP-92 NSCLC, 76.2%. The growth in the experiment on NCI-H522 lung is 47.2%; in the experiment on A549/ATCC NSCLC, 24.1%; in the experiment with COLO 205 colon, 18.9%.
`Cc1cc(=O)oc2cc(Oc3nc(-c4cccs4)cn4c(-c5cccs5)cnc34)ccc12`: the growth is 56.6% in the experiment on NCI-H23 lung; 83% with NCI-H226 lung; 89.4% with NCI-H322M lung; 59% in the experiment with HOP-62 NSCLC; 50.5% in the experiment with NCI-H460 lung; 7.71% (active) in the experiment on HOP-92 NSCLC. Further, the growth in the experiment with NCI-H522 lung was 74.6%; in the experiment with A549/ATCC NSCLC it was 58.5%; with COLO 205 colon it was 75%.
For the molecule `COc1ccc(/C=c2/c(=O)[nH]c3nc4sc(C)c(C)c4c(=O)n23)cc1`, the growth is 90.7% in the experiment on NCI-H23 lung; 94% with NCI-H226 lung; 98.7% with NCI-H322M lung; 100% with HOP-62 NSCLC; 88.3% in the experiment with NCI-H460 lung; 92.6% with HOP-92 NSCLC. Further, the growth in the experiment with NCI-H522 lung is 74.4%; in the experiment with 786-0 renal, 88.1%; in the experiment with COLO 205 colon, 111%.
For `Nc1nc2c(c3ncccc13)C(c1ccc(Cl)c(Cl)c1)Cc1ncccc1-2` (stereo not drawn), the growth was 32.7% in the experiment on NCI-H23 lung; 70.8% with NCI-H226 lung; 40.9% in the experiment with NCI-H322M lung; 28% in the experiment on HOP-62 NSCLC; 12.5% with NCI-H460 lung; 59% with HOP-92 NSCLC. The growth in the experiment on NCI-H522 lung is -6.27% (active); in the experiment with 786-0 renal, 29.9%; in the experiment with COLO 205 colon it was 1.52% (active).
As for `COC1=CC(=O)C(OC)=C(OC)C1=O`, the growth in the experiment with NCI-H23 lung is 90.5%; in the experiment on NCI-H226 lung, 86.7%; in the experiment on NCI-H322M lung it was 94.2%; in the experiment with HOP-62 NSCLC it was 92.6%; in the experiment with NCI-H460 lung, 96.6%; with HOP-92 NSCLC it was 109%. The values for the growth in the experiment on NCI-H522 lung, with 786-0 renal and in the experiment on COLO 205 colon were 100%, 93.4% and 114%, respectively.
Take `O=c1c2cccc3c(Nc4ccccn4)ccc(c32)c2nc3ccccc3n12`: the growth in the experiment with NCI-H23 lung is 60.6%; in the experiment with NCI-H226 lung, 69.7%; in the experiment on NCI-H322M lung, 74.5%; with HOP-62 NSCLC, 67.8%; with HOP-92 NSCLC, 54.9%; with NCI-H522 lung it was 56.6%. Moreover, the growth in the experiment with A549/ATCC NSCLC was 70.9%; in the experiment on 786-0 renal it was 88.4%.
Regarding `COC(=O)[C@@H]1CC[C@]2(C)[C@H](CC[C@@H]3O[C@@]32C)[C@@]1(C)CC(=O)c1ccoc1`, the growth in the experiment on NCI-H23 lung is 98.5%; in the experiment with NCI-H226 lung, 91.8%; in the experiment on NCI-H322M lung it was 102%; with HOP-62 NSCLC, 95.1%; in the experiment with NCI-H460 lung, 101%; with HOP-92 NSCLC it was 93.3%. The values for the growth in the experiment with NCI-H522 lung, in the experiment on 786-0 renal and in the experiment with COLO 205 colon were 80.4%, 107% and 113%, respectively.
With `NC(=S)N/N=C/c1cc(-c2cccc(N)c2)ccn1`, the growth in the experiment with NCI-H23 lung was 23.1%; with NCI-H226 lung, 16.5%; with NCI-H322M lung, 8.21% (active); with HOP-62 NSCLC, 5.98% (active); in the experiment on NCI-H460 lung, 5.59% (active); in the experiment with HOP-92 NSCLC it was 39.7%. Besides, the growth with NCI-H522 lung was -17.3% (active); in the experiment with 786-0 renal, 31.4%; in the experiment with COLO 205 colon, 25.5%.
As for `CC(=O)Oc1ccc(Nc2c3ccccc3nc3ccccc23)cc1`, the growth in the experiment with NCI-H23 lung was 11.9%; with NCI-H226 lung, -59.2% (active); in the experiment with NCI-H322M lung, 19.9%; in the experiment with HOP-62 NSCLC, 11.2%; in the experiment with NCI-H460 lung it was -26.5% (active); with HOP-92 NSCLC, -3.96% (active). The figures for the growth in the experiment with NCI-H522 lung, with 786-0 renal and with COLO 205 colon were -69.7% (active), 16.5% and 3.96% (active), respectively.
As for `COc1ccc(/C=N\NC(=O)CN2CCN(c3cc4c(cc3F)c(=O)c(C(=O)N/N=C/c3ccc(OC)cc3)cn4C3CC3)CC2)cc1`, the growth in the experiment on NCI-H23 lung was 96.3%; in the experiment with NCI-H226 lung, 85.6%; in the experiment with NCI-H322M lung, 91.7%; in the experiment with HOP-62 NSCLC it was 97.4%; with NCI-H460 lung, 86.1%; with HOP-92 NSCLC it was 92.1%. Besides, the growth was 73.8% in the experiment with NCI-H522 lung, 93.9% with 786-0 renal and 96.9% in the experiment with COLO 205 colon.
As for `O=C1OC2C(I)C3CC2C1C3c1ccccc1` (stereo not drawn), the growth is 94.8% with NCI-H23 lung; 105% in the experiment with NCI-H226 lung; 139% in the experiment on NCI-H322M lung; 88.9% in the experiment on HOP-62 NSCLC; 117% in the experiment on NCI-H460 lung; 93.7% in the experiment with HOP-92 NSCLC. Besides, the growth was 110% in the experiment on NCI-H522 lung, 95.2% in the experiment with 786-0 renal and 125% in the experiment with COLO 205 colon.
With `COCCOC(=O)C1=C(C)NC(=S)NC1c1ccc2c(c1)OCO2` (stereo not drawn), the growth in the experiment with NCI-H23 lung was 96.2%; in the experiment on NCI-H226 lung, 90.2%; in the experiment with NCI-H322M lung, 101%; with HOP-62 NSCLC it was 98%; with NCI-H460 lung, 112%; with HOP-92 NSCLC it was 108%. For the same molecule, the results for the growth with NCI-H522 lung and in the experiment on 786-0 renal were 94.3% and 107%, respectively.
With `CCOC(=O)C(=Cc1ccccc1F)C(=O)OCC`, the growth in the experiment on NCI-H23 lung was 99.2%; in the experiment with NCI-H226 lung, 96.1%; in the experiment on NCI-H322M lung, 94%; in the experiment on HOP-62 NSCLC, 137%; in the experiment with NCI-H460 lung, 105%; in the experiment on HOP-92 NSCLC it was 103%. Besides, the growth was 65.2% in the experiment with NCI-H522 lung, 104% with 786-0 renal and 115% in the experiment on COLO 205 colon.

These data come from PubChem BioAssay (NCI).
